# Publication PMC7862700, “An all-to-all approach to the identification of sequence-specific readers for epigenetic DNA modifications on cytosine”
# Legend:
# Assay in all cases: DAPPL (digital affinity profiling via proximity ligation, sequencing); 10 mM Tris-HCl pH 7.5, 50 mM NaCl, 1 mM DTT, 4% glycerol, room temperature, 30 min; GST-TFs on glutathione beads, 16-mer random dsDNA library, 0.1% formaldehyde crosslink after washing; high values mean tight binding
# Conditions in all cases: protein: recombinant; tags: N-terminal GST; dsDNA, one strand shown
# FLI1 = biological target: T1, FLI1 (Homo sapiens, UniProt Q01543 1-452)
# T1 sequence: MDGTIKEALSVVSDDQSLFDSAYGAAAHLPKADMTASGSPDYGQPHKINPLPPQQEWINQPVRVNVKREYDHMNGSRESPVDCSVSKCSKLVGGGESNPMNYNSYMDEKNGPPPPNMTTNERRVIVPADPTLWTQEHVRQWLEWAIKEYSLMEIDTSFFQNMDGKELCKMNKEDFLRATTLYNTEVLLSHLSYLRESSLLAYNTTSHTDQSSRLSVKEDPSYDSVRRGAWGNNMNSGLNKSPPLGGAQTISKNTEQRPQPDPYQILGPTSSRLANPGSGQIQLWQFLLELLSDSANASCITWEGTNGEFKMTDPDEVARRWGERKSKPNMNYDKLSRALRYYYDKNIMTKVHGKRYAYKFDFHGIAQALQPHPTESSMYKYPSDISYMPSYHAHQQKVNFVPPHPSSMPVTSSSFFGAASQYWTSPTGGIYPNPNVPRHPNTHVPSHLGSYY
# How it was run: (§1)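 Pools were built from human transcription factors expressed in yeast as GST fusions, captured on glutathione beads and DNA-barcoded, along with a tag-only sample. Incubation with 200 nmole of a 16-mer random double-stranded DNA library lasted 30 min at room temperature in Tris/NaCl/DTT/glycerol buffer, and was followed by washing, 0.1% formaldehyde crosslinking, proximity ligation, PCR amplification and Illumina NextSeq500 sequencing. Binding signal is the quotient of each hexamer's read frequency for a factor and its frequency for the tag-only sample.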
# ELK1 = biological target: T2, ELK1 (Homo sapiens, UniProt P19419 1-428)
# T2 sequence: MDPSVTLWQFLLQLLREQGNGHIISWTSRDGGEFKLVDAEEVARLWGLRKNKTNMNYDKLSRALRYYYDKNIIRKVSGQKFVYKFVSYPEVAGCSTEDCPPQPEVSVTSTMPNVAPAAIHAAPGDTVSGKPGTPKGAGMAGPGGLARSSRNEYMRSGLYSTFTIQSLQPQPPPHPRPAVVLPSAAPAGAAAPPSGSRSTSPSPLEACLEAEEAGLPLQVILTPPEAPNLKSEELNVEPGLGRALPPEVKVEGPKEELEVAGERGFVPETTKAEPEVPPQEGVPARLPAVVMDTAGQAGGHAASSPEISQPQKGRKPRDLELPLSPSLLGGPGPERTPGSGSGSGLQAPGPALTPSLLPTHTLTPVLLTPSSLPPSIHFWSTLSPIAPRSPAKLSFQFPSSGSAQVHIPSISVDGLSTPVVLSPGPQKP
# How it was run: as §1
# GABPA = biological target: T3, GABPA (Homo sapiens, UniProt Q06546 1-454)
# T3 sequence: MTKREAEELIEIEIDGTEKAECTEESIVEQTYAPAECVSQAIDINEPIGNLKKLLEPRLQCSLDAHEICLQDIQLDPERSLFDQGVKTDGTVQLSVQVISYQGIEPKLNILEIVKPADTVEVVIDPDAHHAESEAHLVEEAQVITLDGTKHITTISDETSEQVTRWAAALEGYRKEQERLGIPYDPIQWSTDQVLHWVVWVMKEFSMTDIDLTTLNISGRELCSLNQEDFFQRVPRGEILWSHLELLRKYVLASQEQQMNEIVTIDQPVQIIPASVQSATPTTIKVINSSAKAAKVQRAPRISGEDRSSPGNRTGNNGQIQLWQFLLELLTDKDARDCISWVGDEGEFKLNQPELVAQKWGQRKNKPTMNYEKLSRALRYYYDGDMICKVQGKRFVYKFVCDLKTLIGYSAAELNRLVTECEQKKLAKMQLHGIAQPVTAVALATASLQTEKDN
# How it was run: as §1
# ERG = biological target: T4, ERG (Homo sapiens, UniProt P11308 1-479)
# T4 sequence: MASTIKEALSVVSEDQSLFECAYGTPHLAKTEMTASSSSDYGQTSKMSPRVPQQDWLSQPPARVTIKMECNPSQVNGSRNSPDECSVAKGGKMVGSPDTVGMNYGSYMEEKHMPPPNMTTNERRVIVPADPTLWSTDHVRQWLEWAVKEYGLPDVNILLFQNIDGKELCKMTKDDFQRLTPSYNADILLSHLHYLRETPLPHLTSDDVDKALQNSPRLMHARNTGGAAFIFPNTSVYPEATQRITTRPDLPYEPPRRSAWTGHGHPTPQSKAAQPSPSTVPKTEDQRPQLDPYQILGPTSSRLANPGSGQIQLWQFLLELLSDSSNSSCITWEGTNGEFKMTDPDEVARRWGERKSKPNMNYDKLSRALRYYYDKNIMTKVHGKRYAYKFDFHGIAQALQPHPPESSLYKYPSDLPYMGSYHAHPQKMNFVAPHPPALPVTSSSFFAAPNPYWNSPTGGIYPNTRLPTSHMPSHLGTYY
# How it was run: as §1
# ELF1 = ELF1 (Homo sapiens, UniProt P32519 1-619)
# Chain of ELF1 (P32519 whole entry): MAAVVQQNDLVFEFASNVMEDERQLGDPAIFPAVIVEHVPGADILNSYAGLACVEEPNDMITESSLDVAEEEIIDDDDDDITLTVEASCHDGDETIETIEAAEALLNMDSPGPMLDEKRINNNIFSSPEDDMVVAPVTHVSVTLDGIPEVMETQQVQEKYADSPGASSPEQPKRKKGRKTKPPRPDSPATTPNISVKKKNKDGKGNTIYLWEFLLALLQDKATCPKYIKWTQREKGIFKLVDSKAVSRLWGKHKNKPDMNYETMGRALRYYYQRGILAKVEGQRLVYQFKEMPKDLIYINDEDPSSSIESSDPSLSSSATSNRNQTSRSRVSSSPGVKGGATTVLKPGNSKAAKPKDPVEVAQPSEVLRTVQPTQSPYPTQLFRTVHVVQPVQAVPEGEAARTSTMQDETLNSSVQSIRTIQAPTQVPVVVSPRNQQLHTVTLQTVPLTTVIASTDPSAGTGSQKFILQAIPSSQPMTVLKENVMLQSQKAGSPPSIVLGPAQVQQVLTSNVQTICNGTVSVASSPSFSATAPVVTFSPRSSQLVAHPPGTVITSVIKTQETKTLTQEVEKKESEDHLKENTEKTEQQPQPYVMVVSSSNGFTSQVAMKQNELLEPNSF
# How it was run: as §1
# EHF = biological target: T5, EHF (Homo sapiens, UniProt Q9NZC4 1-300)
# T5 sequence: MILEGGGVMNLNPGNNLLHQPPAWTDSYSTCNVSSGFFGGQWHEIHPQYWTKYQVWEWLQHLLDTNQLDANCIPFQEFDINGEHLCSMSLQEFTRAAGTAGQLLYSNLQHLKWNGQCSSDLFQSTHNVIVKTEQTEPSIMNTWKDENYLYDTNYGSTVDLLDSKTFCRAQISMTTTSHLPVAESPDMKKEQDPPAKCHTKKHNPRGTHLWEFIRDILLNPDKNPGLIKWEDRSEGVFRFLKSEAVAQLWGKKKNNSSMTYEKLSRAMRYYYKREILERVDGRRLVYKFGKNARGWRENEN
# How it was run: as §1
# SPI1 = SPI1 (Homo sapiens, UniProt P17947 1-270)
# How it was run: as §1
# SPIB = SPIB (Homo sapiens, UniProt Q01892 1-262)
# Chain of SPIB (Q01892 whole entry): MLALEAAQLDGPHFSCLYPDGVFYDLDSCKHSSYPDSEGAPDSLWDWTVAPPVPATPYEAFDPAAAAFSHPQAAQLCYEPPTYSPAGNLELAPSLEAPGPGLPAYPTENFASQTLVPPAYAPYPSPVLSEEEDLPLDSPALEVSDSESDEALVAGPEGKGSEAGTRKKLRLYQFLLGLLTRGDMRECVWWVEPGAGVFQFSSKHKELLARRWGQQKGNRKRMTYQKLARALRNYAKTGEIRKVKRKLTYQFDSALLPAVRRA
# How it was run: as §1
# ELK3 = biological target: T6, ELK3 (Homo sapiens, UniProt P41970 1-407)
# T6 sequence: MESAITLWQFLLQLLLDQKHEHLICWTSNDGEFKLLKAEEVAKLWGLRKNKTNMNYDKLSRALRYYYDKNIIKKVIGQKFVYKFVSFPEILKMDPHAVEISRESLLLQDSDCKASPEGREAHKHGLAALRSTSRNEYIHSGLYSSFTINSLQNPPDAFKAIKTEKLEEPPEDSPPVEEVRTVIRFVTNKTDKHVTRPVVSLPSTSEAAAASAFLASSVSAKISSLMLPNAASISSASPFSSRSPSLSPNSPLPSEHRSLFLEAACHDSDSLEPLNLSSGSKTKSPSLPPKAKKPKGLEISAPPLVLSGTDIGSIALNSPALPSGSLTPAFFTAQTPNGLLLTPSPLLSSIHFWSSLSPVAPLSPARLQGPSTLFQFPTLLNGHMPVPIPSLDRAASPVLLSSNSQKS
# How it was run: as §1
# ETV5 = ETV5 (Homo sapiens, UniProt P41161 1-510)
# Chain of ETV5 (P41161 whole entry): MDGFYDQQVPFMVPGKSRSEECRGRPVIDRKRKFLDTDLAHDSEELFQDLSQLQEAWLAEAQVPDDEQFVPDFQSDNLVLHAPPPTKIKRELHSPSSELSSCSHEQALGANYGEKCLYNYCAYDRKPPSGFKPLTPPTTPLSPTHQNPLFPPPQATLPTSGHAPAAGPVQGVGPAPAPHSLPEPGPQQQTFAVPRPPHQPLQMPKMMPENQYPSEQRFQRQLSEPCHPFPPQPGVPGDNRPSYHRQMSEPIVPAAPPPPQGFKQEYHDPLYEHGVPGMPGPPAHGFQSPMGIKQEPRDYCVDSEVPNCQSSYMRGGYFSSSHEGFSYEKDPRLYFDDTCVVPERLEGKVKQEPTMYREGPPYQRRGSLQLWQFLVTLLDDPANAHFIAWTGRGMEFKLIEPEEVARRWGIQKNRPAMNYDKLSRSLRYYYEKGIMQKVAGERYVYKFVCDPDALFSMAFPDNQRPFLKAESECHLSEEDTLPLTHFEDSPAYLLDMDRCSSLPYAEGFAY
# How it was run: as §1
sequence,measurement,setting,value
ACGATG,binding signal,FLI1,"1.24 fold enrichment (6-mer frequency, TF over GST control)"
same,binding signal,ELK1,"1.06 fold enrichment (6-mer frequency, TF over GST control)"
same,binding signal,GABPA,"1.17 fold enrichment (6-mer frequency, TF over GST control)"
same,binding signal,ERG,"1.13 fold enrichment (6-mer frequency, TF over GST control)"
same,binding signal,ELF1,"1.06 fold enrichment (6-mer frequency, TF over GST control)"
same,binding signal,EHF,"1.16 fold enrichment (6-mer frequency, TF over GST control)"
same,binding signal,SPI1,"1.17 fold enrichment (6-mer frequency, TF over GST control)"
same,binding signal,SPIB,"1.18 fold enrichment (6-mer frequency, TF over GST control)"
same,binding signal,ELK3,"1.17 fold enrichment (6-mer frequency, TF over GST control)"
same,binding signal,ETV5,"1.12 fold enrichment (6-mer frequency, TF over GST control)"
